Laboratory results as given in the supplement of paper PMC11732987, “Enantioselective OTUD7B fragment discovery through chemoproteomics screening and high-throughput optimisation” (Communications Chemistry, 2025).

Legend:
Experiment in all cases: log2 ratio of Biotin-Ahx-Ub-VS probe labelling (fragment/DMSO); higher = less target engagement (more negative = stronger competition), active = hit call of the paper (q ≤ 0.05, log2 ratio ≤ -1)
Conditions in all cases: compound concentration: 200 uM; treatment time: 3 h
ALG13 = biological target: T1, ALG13 (UniProt Q9NP73)
T1 sequence (whole entry): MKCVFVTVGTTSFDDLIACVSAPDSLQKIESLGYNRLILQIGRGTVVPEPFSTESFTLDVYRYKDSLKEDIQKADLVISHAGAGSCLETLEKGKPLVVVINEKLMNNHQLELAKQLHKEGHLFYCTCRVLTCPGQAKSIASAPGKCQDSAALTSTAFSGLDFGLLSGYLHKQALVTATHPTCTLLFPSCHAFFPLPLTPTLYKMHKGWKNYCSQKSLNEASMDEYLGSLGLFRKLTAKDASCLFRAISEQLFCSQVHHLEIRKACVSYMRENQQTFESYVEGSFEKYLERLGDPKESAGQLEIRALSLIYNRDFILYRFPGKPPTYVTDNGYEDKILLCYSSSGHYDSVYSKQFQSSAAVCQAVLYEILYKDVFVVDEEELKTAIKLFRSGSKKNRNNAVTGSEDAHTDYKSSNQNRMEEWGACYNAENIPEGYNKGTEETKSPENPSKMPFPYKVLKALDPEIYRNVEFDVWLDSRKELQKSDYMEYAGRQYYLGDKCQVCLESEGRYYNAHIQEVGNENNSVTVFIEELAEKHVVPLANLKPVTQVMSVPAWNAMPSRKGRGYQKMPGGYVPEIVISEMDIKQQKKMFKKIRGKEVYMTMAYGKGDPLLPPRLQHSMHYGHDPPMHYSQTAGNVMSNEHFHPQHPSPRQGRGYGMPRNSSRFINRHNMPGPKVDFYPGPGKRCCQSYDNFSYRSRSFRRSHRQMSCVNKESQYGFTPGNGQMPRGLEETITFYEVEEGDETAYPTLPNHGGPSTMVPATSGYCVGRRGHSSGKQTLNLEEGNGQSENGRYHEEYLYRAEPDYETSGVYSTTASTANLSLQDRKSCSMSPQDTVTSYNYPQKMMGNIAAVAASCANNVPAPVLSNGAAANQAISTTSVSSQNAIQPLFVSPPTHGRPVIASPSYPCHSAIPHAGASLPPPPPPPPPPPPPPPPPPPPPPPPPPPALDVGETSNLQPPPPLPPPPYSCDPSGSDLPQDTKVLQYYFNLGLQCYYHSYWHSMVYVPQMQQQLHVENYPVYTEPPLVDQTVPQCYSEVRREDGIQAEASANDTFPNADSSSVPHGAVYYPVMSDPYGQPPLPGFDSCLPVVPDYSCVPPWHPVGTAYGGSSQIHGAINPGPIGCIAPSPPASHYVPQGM
In short: (§1)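 Fragment (200 µM) or vehicle was incubated for 3 h with triplicate HEK293T lysate samples of 495 µg, which were then treated with Biotin-Ahx-Ub-VS at 0.5 µM final for 1 h. Labelled DUBs were enriched on NeutrAvidin, digested with LysC and trypsin, and analysed by diaPASEF LC-MS/MS. Values are average log2 fragment/vehicle ratios from an unpaired t-test on global-median-normalised Spectronaut label-free quantities, using proteins with ≥2 unique peptides.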

ATXN3 = ATXN3 (UniProt P54252)
Sequence of ATXN3 (P54252 whole entry): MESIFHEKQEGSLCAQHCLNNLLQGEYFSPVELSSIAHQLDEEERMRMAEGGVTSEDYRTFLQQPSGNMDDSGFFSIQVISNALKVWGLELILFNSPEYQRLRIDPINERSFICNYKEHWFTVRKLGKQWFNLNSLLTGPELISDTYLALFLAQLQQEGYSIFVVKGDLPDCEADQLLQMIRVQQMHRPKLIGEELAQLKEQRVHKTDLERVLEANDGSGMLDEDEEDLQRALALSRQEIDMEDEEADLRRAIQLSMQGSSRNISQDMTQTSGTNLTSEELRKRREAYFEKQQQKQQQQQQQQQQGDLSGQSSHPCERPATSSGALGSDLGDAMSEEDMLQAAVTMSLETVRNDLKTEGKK
In short: as §1

BAP1 = biological target: T2, BAP1 (UniProt Q92560)
T2 sequence (whole entry): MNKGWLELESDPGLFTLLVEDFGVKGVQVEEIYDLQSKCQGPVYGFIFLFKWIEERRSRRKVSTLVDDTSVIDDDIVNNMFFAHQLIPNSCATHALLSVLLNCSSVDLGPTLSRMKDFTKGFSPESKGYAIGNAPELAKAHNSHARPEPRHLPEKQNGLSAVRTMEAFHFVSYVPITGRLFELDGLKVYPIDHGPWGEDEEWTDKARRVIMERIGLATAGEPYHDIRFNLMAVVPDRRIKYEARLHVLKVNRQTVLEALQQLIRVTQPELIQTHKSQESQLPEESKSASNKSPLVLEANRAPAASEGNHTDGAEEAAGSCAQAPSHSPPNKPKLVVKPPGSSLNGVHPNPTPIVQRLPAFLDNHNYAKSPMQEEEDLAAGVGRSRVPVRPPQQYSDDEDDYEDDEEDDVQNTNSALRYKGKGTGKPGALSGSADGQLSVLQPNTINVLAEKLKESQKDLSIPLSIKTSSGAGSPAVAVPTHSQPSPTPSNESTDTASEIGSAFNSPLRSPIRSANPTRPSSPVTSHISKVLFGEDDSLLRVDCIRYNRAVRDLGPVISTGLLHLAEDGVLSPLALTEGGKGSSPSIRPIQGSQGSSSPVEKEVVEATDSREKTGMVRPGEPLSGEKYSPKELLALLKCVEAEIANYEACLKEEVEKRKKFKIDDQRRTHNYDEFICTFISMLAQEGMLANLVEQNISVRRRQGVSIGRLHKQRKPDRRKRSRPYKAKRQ
In short: as §1

EIF3F = EIF3F (UniProt O00303)
Sequence of EIF3F (O00303 whole entry): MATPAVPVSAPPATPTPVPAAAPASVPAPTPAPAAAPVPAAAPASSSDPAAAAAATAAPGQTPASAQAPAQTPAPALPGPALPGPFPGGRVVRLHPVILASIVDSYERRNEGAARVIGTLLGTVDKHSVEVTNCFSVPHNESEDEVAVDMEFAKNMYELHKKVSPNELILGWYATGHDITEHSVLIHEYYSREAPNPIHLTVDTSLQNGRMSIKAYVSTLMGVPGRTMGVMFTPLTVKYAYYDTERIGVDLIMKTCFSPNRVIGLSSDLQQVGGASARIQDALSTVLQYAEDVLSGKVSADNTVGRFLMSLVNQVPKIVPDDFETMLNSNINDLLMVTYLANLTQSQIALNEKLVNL
In short: as §1

EIF3H = EIF3H (UniProt O15372)
Sequence of EIF3H (O15372 whole entry): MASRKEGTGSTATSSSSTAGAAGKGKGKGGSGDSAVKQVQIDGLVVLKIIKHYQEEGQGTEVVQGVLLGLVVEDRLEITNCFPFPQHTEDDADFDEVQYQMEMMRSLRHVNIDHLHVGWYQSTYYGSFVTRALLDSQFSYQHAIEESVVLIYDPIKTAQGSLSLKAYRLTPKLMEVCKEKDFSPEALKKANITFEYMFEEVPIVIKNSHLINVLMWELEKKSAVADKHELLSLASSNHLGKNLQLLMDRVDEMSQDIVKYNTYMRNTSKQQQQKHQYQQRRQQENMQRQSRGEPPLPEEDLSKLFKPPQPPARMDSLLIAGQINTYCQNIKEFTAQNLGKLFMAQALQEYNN
In short: as §1

FAM105A = biological target: T3, FAM105A (UniProt Q9NUU6)
T3 sequence (whole entry): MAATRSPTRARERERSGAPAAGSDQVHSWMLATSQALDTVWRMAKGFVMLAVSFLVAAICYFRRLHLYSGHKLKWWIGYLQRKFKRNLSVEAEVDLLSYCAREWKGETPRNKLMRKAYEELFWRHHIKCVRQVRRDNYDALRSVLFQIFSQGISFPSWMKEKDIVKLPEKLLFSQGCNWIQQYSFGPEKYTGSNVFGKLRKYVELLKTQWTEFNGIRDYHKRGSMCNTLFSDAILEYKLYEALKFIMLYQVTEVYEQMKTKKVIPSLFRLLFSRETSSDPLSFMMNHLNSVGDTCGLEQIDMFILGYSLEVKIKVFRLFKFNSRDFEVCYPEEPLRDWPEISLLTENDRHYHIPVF
In short: as §1

OTUB1 = OTUB1 (UniProt Q96FW1)
Sequence of OTUB1 (Q96FW1 whole entry): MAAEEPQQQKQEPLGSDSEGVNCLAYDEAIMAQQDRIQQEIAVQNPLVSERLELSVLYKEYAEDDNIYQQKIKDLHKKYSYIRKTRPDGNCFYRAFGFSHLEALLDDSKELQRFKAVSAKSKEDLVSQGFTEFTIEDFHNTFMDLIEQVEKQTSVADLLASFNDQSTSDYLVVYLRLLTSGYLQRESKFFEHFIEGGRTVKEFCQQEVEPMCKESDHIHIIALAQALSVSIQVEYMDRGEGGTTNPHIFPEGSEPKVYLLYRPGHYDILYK
In short: as §1

OTUD4 = biological target: T4, OTUD4 (UniProt Q01804)
T4 sequence (whole entry): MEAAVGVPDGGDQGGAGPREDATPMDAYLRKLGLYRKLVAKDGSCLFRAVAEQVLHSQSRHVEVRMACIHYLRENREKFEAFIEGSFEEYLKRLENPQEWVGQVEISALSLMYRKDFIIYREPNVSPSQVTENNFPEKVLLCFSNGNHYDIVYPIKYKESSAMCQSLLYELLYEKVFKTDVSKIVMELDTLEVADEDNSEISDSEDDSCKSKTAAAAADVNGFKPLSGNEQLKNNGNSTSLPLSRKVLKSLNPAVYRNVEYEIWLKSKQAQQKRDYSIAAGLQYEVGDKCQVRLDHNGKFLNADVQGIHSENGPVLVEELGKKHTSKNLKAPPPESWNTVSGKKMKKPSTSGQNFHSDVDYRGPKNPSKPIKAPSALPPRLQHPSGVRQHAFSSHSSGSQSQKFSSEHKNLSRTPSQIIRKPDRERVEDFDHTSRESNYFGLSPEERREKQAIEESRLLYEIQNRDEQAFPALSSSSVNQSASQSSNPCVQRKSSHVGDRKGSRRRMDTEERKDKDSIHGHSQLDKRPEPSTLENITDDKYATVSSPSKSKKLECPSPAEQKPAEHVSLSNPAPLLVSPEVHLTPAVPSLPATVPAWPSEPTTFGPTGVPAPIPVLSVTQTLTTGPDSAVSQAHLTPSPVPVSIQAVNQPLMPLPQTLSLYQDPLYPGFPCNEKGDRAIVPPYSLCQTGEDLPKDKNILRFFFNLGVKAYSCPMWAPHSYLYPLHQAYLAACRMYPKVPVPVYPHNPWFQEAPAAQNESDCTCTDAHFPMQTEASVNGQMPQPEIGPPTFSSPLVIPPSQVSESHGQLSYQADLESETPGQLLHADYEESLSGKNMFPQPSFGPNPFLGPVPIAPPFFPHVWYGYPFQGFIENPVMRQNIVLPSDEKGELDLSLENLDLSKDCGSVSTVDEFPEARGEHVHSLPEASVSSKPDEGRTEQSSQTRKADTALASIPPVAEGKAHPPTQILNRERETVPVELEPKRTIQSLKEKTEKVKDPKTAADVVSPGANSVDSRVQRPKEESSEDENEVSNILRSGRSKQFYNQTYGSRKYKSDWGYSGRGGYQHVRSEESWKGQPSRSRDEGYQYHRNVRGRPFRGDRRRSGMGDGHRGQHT
In short: as §1

OTUD5 = biological target: T5, OTUD5 (UniProt Q96G74)
T5 sequence (whole entry): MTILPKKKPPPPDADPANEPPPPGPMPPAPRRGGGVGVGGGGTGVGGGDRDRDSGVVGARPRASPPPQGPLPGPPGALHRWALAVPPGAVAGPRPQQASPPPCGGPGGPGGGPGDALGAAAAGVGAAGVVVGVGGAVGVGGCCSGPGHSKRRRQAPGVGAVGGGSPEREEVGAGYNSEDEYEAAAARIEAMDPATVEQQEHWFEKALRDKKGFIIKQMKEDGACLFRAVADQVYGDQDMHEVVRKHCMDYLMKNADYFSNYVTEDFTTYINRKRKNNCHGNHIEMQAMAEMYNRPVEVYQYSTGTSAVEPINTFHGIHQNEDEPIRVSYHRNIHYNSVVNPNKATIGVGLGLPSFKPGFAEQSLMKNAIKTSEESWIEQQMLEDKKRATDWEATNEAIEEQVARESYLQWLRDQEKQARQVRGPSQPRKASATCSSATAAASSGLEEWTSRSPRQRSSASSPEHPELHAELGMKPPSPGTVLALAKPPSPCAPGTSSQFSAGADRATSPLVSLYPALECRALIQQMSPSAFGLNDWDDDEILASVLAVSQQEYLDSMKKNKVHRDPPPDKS
In short: as §1

Measured: log2 ratio of Biotin-Ahx-Ub-VS probe labelling

O=C(CCl)N1CCC(=C(F)CO)C1
inactive: ALG13 -0.0371 | ATXN3 -0.106 | BAP1 -0.015 | EIF3F -0.0747 | EIF3H -0.169 | FAM105A -0.0583 | OTUB1 -0.0358 | OTUD4 0.198 | OTUD5 -0.126
